For experiment [1], the target named is T1, Estrogen receptor (Homo sapiens) + Estrogen receptor beta (Homo sapiens) (UniProt P03372+Q92731). Nature of the experiment: OT_ER_ERaERb_0480: Odyssey Thera (OT) 8-hour HEK293T Protein-Complementation Assay for Estrogen Receptor-alpha/-beta Heterodimer (AID 2283352). An outline of the steps:
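Fluorescence increase from reconstituted reporter fragments, quantified by laser scanning cytometer, reflects ER-alpha/ER-beta heterodimer formation in human HEK293T cells. Exposure 8 h; positive-direction fitting against DMSO vehicle.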

Experiment [2] deals with T1, Estrogen receptor (Homo sapiens) + Estrogen receptor beta (Homo sapiens). Nature of the experiment: OT_ER_ERaERb_1440: Odyssey Thera (OT) 24-hour HEK293T Protein-Complementation Assay for Estrogen Receptor-alpha/-beta Homodimer (AID 2283356).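 Also: heteromer of ER alpha and ER beta binding domains; hits raise reporter fluorescence and both agonists and antagonists give an increase.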 An outline of the steps:
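Fragment complementation between ER alpha (310-547) and ER beta (263-489) ligand-binding domains in HEK293T cells; signal read 24 h post-dosing by laser scanning cytometer. Gain of fluorescence relative to DMSO fitted.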

Experiment [3] deals with Estrogen receptor beta (Homo sapiens) (UniProt Q92731). Nature of the experiment: OT_ER_ERbERb_0480: Odyssey Thera (OT) 8-hour HEK293T Protein-Complementation Assay for Estrogen Receptor-beta/-beta Homodimer (AID 2283357).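 Also: active means signal gain over DMSO baseline.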 An outline of the steps: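 ER-beta LBD homodimer PCA stably expressed in HEK293T; 8 h compound exposure, then formaldehyde fixation and Draq5 staining. Gain in nuclear/cytoplasmic fluorescence intensity versus DMSO vehicle, read on laser scanning cytometer.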
Chain of Estrogen receptor beta (Homo sapiens) (Q92731 whole entry, looked up, the tested form may be a part): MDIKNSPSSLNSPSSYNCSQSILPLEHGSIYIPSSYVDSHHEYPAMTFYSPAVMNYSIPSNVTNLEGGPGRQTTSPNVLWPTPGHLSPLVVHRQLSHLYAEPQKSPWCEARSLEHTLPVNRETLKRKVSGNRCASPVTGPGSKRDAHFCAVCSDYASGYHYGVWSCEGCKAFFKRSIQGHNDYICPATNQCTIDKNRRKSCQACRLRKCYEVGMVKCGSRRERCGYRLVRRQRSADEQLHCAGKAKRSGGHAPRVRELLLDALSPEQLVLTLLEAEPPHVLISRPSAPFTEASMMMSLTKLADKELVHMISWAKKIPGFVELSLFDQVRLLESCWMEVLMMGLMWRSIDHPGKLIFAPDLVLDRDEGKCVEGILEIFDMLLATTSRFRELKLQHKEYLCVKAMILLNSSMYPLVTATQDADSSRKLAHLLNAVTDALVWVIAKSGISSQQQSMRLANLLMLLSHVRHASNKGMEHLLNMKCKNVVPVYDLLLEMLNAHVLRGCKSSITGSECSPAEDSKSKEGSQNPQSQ

For experiment [4], the target named is human Peroxisome Proliferator-activated Receptor alpha (PPARa), PPARA (gene 5465) (UniProt Q07869). Nature of the experiment: NVS_NR_hPPARa: NovaScreen (NVS) Nuclear Receptor Binding Assay for human Peroxisome Proliferator-activated Receptor alpha (PPARa) (AID 2283359).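 Also: activity means loss of TR-FRET signal versus DMSO baseline.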 An outline of the steps:
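Loss of TR-FRET binding signal relative to DMSO was measured 1 h after chemical addition to extracted receptor protein. Chemicals were first tested in duplicate at 25 uM, and actives were followed up in concentration series.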

Experiment [5] deals with Nuclear receptor subfamily 1 group I member 2 (Homo sapiens) (UniProt O75469). Nature of the experiment: NVS_NR_hPXR: NovaScreen (NVS) Nuclear Receptor Binding Assay for human Pregnane X Receptor (PXR) (AID 2283365).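 Also: a drop in FRET signal versus DMSO baseline means the compound binds.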 In short, it runs like this: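 Human PXR binding measured by TR-FRET in a cell-free format, 2 h exposure. Single-concentration duplicates at 25 uM preceded concentration-response retests of actives; endpoint fitted positively relative to DMSO, loss of signal indicating binding.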
Chain of Nuclear receptor subfamily 1 group I member 2 (Homo sapiens) (O75469 whole entry, looked up): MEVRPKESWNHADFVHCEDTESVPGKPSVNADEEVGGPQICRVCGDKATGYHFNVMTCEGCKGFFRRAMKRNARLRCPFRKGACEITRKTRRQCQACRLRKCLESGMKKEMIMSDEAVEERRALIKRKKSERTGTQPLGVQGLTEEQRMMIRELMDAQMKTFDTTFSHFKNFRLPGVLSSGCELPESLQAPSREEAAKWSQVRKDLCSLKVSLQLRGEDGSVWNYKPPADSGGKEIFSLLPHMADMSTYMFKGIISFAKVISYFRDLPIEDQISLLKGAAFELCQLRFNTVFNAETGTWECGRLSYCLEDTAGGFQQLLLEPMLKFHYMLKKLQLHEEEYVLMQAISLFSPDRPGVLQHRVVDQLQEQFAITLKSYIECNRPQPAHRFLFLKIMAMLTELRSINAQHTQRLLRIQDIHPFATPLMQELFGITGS

Experiment [6] addresses Peroxisome proliferator-activated receptor gamma (Homo sapiens) (UniProt P37231). Nature of the experiment: NVS_NR_hPPARg: NovaScreen (NVS) Nuclear Receptor Binding Assay for human Peroxisome Proliferator-activated Receptor gamma (PPARg) (AID 2283370). In short, it runs like this:
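Fluorescence polarization readout of ligand binding to extracted human PPARg, measured at 2 h. Duplicate single-point screen at 25 uM, then concentration-series retesting; activity defined as signal loss versus DMSO.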

Experiment [7] deals with human Dopamine Transporter (DAT), SLC6A3 (gene 6531) (UniProt Q01959). Nature of the experiment: NVS_TR_hDAT: NovaScreen (NVS) Transporter Assay for human Dopamine Transporter (DAT) (AID 2283374).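 Also: activity means loss of bound radioligand signal relative to DMSO.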 In short, it runs like this: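 Duplicate single-point screening at 25 uM preceded concentration-series follow-up of actives. Binding was measured by competitive displacement of a radioligand from DAT protein, filter-counted by scintillation 1 h after dosing. Decrease relative to DMSO taken as activity.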

For experiment [8], the target named is human Norepinephrine Transporter (NET), SLC6A2 (gene 6530) (UniProt P23975). Nature of the experiment: NVS_TR_hNET: NovaScreen (NVS) Transporter Assay for human Norepinephrine Transporter (NET) (AID 2283377).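 Also: cell-free membrane protein extracted from CHO cells expressing human NET; displacement of radioligand from human NET seen as loss of scintillation signal.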 An outline of the steps: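 Single-concentration duplicate screen at 25 uM, then concentration-response for actives; displacement of specific radioligand from human NET in CHO membrane extracts, filter-based scintillation detection at 1 h relative to DMSO.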

Experiment [9] deals with mouse Estrogen Receptor alpha (Era), Esr1 (gene 13982) (UniProt P19785). Nature of the experiment: NVS_NR_mERa: NovaScreen (NVS) Nuclear Receptor Binding Assay for mouse Estrogen Receptor alpha (Era) (AID 2283378).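 Also: hit means loss of bound radioligand signal relative to DMSO.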 In short, it runs like this: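 Filter radiodetection of radioligand displacement from extracted receptor protein, measured 18 h post-dose. Single 25 uM concentration in duplicate initially, with concentration-series follow-up. Binding loss fitted relative to DMSO.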
Chain of mouse Estrogen Receptor alpha (Era), Esr1 (gene 13982) (P19785 whole entry, looked up): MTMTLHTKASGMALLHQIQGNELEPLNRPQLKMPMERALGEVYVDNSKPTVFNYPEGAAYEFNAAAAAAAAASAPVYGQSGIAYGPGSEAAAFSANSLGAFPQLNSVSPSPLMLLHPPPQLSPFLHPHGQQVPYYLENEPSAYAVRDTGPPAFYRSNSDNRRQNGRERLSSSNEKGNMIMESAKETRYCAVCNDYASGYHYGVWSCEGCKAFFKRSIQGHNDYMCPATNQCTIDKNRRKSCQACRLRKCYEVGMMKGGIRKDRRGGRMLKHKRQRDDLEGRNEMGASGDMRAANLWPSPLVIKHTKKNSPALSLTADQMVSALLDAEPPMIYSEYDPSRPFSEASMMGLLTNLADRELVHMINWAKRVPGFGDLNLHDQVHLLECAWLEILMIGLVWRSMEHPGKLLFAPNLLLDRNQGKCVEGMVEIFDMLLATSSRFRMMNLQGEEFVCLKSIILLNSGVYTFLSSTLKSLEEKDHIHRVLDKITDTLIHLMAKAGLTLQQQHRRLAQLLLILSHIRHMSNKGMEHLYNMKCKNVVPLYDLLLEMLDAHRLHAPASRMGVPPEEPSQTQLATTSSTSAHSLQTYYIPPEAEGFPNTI

The target in experiment [10] is Retinoic acid receptor alpha (Homo sapiens) (UniProt P10276). Nature of the experiment: NVS_NR_hRARa_Agonist: NovaScreen (NVS) Nuclear Receptor Binding Assay for human Retinoic Acid Alpha Receptor Agonism (RAR) (AID 2283361). In short, it runs like this:
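Agonist-mode TR-FRET binding format using extracted protein, measured at 2 h post-dosing. Initial duplicate single-point screen at 25 uM preceded concentration series for actives; activity was normalized to DMSO baseline.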

The target in experiment [11] is rat Mineralocorticoid Receptor (MR), Nr3c2 (gene 25672) (UniProt P22199). Nature of the experiment: NVS_NR_rMR: NovaScreen (NVS) Nuclear Receptor Binding Assay for rat Mineralocorticoid Receptor (MR) (AID 2283355). An outline of the steps:
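Primary HTS ran in duplicate at a single 25 uM concentration, with concentration-series follow-up for actives. Receptor source: adrenalectomized rat brain supernatant, cell-free. Radioligand displacement read by scintillation at 24 h, relative to DMSO baseline.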

Experiment [12] concerns the target Androgen Receptor/SRC-1 Co-activator, AR (gene 367) (UniProt P10275). Nature of the experiment: OT_AR_ARSRC1_0960: Odyssey Thera (OT) 16-hour HEK293T Protein-Complementation Assay for Androgen Receptor/SRC-1 Co-activator (AID 2283353).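 Also: actives raise the signal above DMSO so potency reflects increased AR and SRC-1 complex.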 An outline of the steps: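 Stable HEK293T line carries AR and SRC-1 each linked to a Venus fragment; chemicals are applied for 16 h, cells imaged at two wavelengths, and the 488 nm nucleus/cytoplasm ratio is taken as the signal, rising relative to DMSO.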

Experiment [13] has the same target. Nature of the experiment: OT_AR_ARSRC1_0480: Odyssey Thera (OT) 8-hour HEK293T Protein-Complementation Assay for Androgen Receptor/SRC-1 Co-activator (AID 2283354).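 Also: hits raise the complementation signal above DMSO so AC50 marks enhancers.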 In short, it runs like this: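 Reconstituted split-Venus YFP signal from AR–SRC-1 interaction, read by imaging 8 h post-dose in stable HEK293T lines. The 488 nm nucleus-to-cytoplasm ratio (≥400 cells/image) was fitted upward against DMSO.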

Experiment [14] deals with Retinoic acid receptor alpha (Homo sapiens) (UniProt P10276). Nature of the experiment: NVS_NR_hRAR_Antagonist: NovaScreen (NVS) Nuclear Receptor Binding Assay for human Retinoic Acid Alpha Receptor Antagonism (RAR) (AID 2283358). An outline of the steps: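 RARalpha antagonism was read by TR-FRET as loss of binding signal versus DMSO, 2 h after chemical addition, in a biochemical format. Single-concentration duplicates (25 uM) were run first, and actives were retested in concentration series.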
Chain of Retinoic acid receptor alpha (Homo sapiens) (P10276 whole entry, looked up): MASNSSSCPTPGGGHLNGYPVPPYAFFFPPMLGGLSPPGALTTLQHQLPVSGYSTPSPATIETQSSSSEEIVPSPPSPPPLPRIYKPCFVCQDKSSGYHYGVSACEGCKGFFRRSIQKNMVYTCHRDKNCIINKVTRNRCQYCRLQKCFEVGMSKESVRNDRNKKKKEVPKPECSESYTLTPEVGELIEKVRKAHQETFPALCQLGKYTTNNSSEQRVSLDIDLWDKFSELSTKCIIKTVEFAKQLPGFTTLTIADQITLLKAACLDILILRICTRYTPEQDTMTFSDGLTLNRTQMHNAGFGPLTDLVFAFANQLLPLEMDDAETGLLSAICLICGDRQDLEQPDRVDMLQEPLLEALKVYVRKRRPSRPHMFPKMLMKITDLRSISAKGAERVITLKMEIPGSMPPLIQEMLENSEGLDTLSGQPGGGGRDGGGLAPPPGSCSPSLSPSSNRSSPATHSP

In experiment [15] the target is rat Androgen Receptor (AR), Ar (gene 24208) (UniProt P15207). Nature of the experiment: NVS_NR_rAR: NovaScreen (NVS) Nuclear Receptor Binding Assay for rat Androgen Receptor (AR) (AID 2283366). An outline of the steps: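 Actives from a duplicate single-concentration (25 uM) primary run went on to concentration series. Displacement of radioligand was counted by filtration and scintillation, 18 h post-dose, using prostate extracts from testosterone-pretreated rats, with DMSO as baseline.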

The target in experiment [16] is human Thyroid Receptor Alpha (TRa), THRA (gene 7067) (UniProt P10827). Nature of the experiment: NVS_NR_hTRa_Antagonist: NovaScreen (NVS) Nuclear Receptor Binding Assay for human Thyroid Receptor Alpha Antagonism (TRa) (AID 2283362).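 Also: activity is loss of signal relative to DMSO baseline.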 An outline of the steps: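 Actives from a duplicate 25 uM single-point screen were retested in concentration series. The cell-free antagonist-format binding assay was read by AlphaLISA chemiluminescence at 1 h, scored as signal loss relative to DMSO.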

SMILES strings stand for the structures. Records with an inconclusive call do not appear. More than one record can exist for a structure, and the calls need not agree. Calls of active or inactive are those of the source. The calls were made as follows: active = hit-call score of the fitted dose curve at least 0.9, where 1 is the maximum; inconclusive = response in the unintended direction; inactive = score below 0.9.

Chain of Androgen Receptor/SRC-1 Co-activator, AR (gene 367) (P10275 whole entry, looked up, the tested form may be a part): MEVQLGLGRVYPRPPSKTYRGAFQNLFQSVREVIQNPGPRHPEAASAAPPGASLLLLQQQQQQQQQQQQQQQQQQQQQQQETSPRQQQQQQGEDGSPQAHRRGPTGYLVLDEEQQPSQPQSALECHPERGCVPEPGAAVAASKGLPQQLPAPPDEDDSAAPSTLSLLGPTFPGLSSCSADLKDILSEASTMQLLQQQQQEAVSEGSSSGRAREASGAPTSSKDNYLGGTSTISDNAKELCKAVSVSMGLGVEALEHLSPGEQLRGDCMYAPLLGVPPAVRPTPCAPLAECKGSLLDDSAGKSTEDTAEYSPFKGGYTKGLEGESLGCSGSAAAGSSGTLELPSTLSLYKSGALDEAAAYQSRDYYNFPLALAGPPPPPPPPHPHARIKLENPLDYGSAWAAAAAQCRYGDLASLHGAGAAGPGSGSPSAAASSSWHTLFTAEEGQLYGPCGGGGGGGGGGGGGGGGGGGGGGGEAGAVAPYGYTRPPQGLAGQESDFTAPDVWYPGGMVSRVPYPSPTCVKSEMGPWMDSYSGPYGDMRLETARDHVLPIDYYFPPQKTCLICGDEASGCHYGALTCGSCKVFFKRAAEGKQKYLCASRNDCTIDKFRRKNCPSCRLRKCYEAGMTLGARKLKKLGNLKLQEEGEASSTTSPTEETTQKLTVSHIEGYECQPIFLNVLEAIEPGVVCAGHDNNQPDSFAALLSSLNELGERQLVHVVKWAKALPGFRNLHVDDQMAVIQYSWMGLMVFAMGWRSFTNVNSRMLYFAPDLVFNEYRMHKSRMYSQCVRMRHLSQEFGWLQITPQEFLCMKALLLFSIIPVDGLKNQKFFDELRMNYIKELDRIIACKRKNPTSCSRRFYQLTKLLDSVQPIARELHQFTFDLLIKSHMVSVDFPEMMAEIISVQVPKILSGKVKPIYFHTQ
Chain of human Peroxisome Proliferator-activated Receptor alpha (PPARa), PPARA (gene 5465) (Q07869 whole entry, looked up): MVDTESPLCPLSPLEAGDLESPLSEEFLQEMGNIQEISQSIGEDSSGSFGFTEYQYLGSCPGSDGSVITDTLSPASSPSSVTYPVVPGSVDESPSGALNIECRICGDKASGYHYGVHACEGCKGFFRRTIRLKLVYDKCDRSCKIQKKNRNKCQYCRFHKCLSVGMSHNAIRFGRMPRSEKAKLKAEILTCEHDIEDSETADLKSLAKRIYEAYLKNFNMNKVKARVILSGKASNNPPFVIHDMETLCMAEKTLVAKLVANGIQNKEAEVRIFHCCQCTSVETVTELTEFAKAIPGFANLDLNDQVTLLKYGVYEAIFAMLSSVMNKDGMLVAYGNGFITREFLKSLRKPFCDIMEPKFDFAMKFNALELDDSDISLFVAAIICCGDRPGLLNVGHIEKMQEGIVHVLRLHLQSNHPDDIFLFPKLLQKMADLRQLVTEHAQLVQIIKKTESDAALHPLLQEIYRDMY
T1 sequence (P03372 whole entry, looked up, the tested form may be a part): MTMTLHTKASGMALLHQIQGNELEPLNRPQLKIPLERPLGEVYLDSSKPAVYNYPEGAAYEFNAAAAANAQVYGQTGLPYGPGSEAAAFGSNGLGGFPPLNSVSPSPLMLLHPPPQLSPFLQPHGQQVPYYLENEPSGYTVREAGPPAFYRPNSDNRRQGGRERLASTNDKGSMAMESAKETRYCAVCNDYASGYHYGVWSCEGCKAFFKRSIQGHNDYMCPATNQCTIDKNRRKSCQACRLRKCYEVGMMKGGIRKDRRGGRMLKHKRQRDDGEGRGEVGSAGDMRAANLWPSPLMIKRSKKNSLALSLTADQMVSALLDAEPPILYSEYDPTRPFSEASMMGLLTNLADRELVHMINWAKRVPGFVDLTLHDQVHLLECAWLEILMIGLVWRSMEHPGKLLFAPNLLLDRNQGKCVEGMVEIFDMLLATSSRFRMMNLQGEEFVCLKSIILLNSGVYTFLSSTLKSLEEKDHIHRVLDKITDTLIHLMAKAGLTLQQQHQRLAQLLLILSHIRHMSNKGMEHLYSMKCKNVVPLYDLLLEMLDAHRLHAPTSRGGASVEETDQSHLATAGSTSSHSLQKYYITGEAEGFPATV
T1 sequence (Q92731 whole entry, looked up, the tested form may be a part): as the sequence (Q92731 whole entry, looked up, the tested form may be a part) above
Chain of Peroxisome proliferator-activated receptor gamma (Homo sapiens) (P37231 whole entry, looked up): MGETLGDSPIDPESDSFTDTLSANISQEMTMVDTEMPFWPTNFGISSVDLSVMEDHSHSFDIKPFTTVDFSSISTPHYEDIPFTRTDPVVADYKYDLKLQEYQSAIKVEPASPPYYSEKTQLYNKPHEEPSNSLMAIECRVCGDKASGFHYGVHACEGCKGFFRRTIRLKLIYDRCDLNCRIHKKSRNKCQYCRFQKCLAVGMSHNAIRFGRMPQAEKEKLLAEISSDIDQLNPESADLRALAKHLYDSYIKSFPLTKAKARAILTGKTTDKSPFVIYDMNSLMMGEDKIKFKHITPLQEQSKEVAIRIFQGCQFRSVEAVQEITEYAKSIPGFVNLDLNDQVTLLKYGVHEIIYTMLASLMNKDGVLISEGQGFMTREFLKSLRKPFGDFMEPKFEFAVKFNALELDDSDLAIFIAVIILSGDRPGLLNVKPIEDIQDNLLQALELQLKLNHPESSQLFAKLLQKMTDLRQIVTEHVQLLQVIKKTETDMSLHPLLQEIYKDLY

For the compound `CCOC(=O)Cc1cccc2ccccc12`, in experiment [1], the AC50 was 61.7 µM (active). The outcome in experiment [2] and in experiment [3] was inactive.

For `CCCCC/C=C\C/C=C\CCCCCCCC(=O)OC`, the result in experiment [1], in [2], in experiment [3], in [4], in [5] and in experiment [6] was inactive. The result in experiment [7] and in [9] was inactive. The figures for the AC50 in experiment [6] and in experiment [8] were 8.81 µM (active) and 25 µM (active), respectively.

For `CN(C)c1ccc(C(=N)c2ccc(N(C)C)cc2)cc1`, the result in experiment [1], in [3] and in [9] was inactive. Moreover, the values for the AC50 in experiment [2] and in experiment [10] were 18.4 µM (active) and 14.1 µM (active), respectively.

With `c1c[nH]cn1`, the outcome in experiment [1] and in experiment [2] was inactive.

In the case of `CCCCCCCOC(=O)CCC`, the result in experiment [1], in experiment [11], in experiment [2] and in experiment [3] was inactive.

As for `O=S(=O)(O)c1ccccc1C=Cc1ccc(-c2ccc(C=Cc3ccccc3S(=O)(=O)O)cc2)cc1`, the result in experiment [1], in experiment [2] and in experiment [6] was inactive. Also, the AC50 in experiment [3] was 65.5 µM (active); in experiment [10], 12.1 µM (active).

Regarding `O=C1CCCC1`, the outcome in experiment [1], in experiment [2] and in [3] was inactive.

`Oc1ccc(Cl)cc1Cc1cc(Cl)ccc1O`: the AC50 is 11.9 µM (active) in experiment [1]; 29.6 µM (active) in experiment [12]; 55.5 µM (active) in experiment [13]; 11.9 µM (active) in experiment [2]; 11.9 µM (active) in [3]; 14 µM (active) in [4]. In addition, the AC50 in experiment [5] is 16.8 µM (active); in experiment [15], 1.42 µM (active); in experiment [6], 25 µM (active). For the same compound, the result in [14] was inactive.

As to `CC(C)=CCC[C@H](C)CCO`, the result in [1], in [12], in [13], in experiment [2] and in experiment [3] was inactive.

On to `CC=C1CC2C=CC1C2` (centres undefined), for which the outcome in [1], in experiment [2] and in experiment [3] was inactive.

In the case of `CC/C=C\C/C=C\C/C=C\CCCCCCCC(=O)O`, the outcome in experiment [1], in [2], in experiment [3], in [4], in experiment [16] and in [9] was inactive. Further, the values for the AC50 in experiment [5] and in experiment [6] were 3.05 µM (active) and 0.00769 µM (active), respectively.

Regarding `Cc1cc(C)c(C(=O)O)c(C)c1`, the outcome in experiment [1], in experiment [2] and in [3] was inactive.

Regarding `O=C(C=Cc1ccccc1)OCc1ccccc1`, the result in [1], in [2] and in experiment [3] was inactive.

`CNC(=S)NN`: the outcome in experiment [1] and in experiment [2] was inactive.

Take `CCCc1ccc(OC)cc1`: the outcome in [1], in experiment [12], in experiment [13], in experiment [2] and in experiment [3] was inactive.

Turning to `Cn1c([N+](=O)[O-])cnc1COC(N)=O`, the outcome in experiment [1], in experiment [2] and in experiment [3] was inactive.

Consider `CC(C)(C)c1ccc(N)cc1`, for which the result in [1], in experiment [2] and in experiment [3] was inactive.

In the case of `CCCCCCCCCCCCCOP(=O)(O)O`, the result in experiment [1], in experiment [2], in experiment [3], in [14], in [4] and in experiment [5] was inactive. Also, the outcome in [6] was inactive. The AC50 in experiment [9] was 39.4 µM (active).

As to `C=C1C2CCC(C2)C1(C)C` (centres undefined), the result in experiment [1] and in experiment [2] was inactive.

On to `C=CC(=O)NC(C)(C)CS(=O)(=O)O`, for which the result in experiment [1], in experiment [2] and in experiment [3] was inactive.

For the compound `CC(C)(C)c1ccc(-c2ccc(C(C)(C)C)cc2)cc1`, the result in experiment [1], in experiment [13], in experiment [2] and in [3] was inactive. In [12], the AC50 is 77.8 µM (active).

Consider `O=c1cc(-c2ccccc2)oc2ccccc12`, for which the result in experiment [1], in experiment [12], in [13], in [3], in [5] and in [6] was inactive. In addition, the AC50 in [2] is 57.3 µM (active).

As to `CO[Si](OC)(OC)c1ccccc1`, the result in [1] and in experiment [2] was inactive.

Turning to `CC(C)c1ccc2cc(C(C)C)ccc2c1`, the result in experiment [1], in experiment [12], in experiment [13], in [2] and in experiment [3] was inactive.

Take `CC(C)(C)c1ccc(OC(=O)c2ccccc2O)cc1`: the figures for the AC50 in [1] and in experiment [2] were 58.9 µM (active) and 55.2 µM (active), respectively. Further, the call in experiment [3] was inactive.

Turning to `OC1CCCC1`, the result in [1] and in experiment [2] was inactive.

The record behind these values is PubChem BioAssay (EPA / NIEHS).
